Screening data from PubChem BioAssay.
MOR-DOR inv ag – mu-delta opioid heterodimer inverse agonism | inhibition, % at 9.3 µM | 340,000 compounds, 0.21% hits | cell-based MOR-DOR heterodimer luminescence; in the data active = inhibition above about 22%, passing the limit was not always enough;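 note: 0% = cells with DMSO and 100% = wells without cells with DMSO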
HTR5A inv ctr – HTR5A inverse agonism, opioid heterodimer counter-screen. 340,000 compounds, 0.083% hits. inhibition, % at 9.3 µM. HTR5A cell line, luminescence. AID 504634; in the data active = inhibition mostly above about 23%, no sharp cut-off; inactive = mostly below about 18%;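 note: 0% = cells with DMSO and 100% = no-cell wells with DMSO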
Target sequence (P47898 whole entry, looked up): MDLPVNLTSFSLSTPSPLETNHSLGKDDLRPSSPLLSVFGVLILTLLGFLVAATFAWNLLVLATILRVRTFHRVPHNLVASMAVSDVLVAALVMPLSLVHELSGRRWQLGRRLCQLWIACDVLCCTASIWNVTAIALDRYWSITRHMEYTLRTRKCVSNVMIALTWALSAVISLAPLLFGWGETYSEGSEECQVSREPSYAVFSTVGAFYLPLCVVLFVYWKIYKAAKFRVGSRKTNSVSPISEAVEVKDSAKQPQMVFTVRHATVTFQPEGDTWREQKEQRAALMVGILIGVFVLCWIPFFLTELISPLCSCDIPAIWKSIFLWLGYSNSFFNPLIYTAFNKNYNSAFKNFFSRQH
MIN6 prolif – inducers of beta-cell replication in MIN6 cells; MIN6 cells proliferation, ATPlite luminescence, 48 h; cells starved in 0.2% serum; 100% = growth in 10% serum; proliferation, % at 10 µM; 330,000 compounds, 0.29% hits;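 active = compounds whose signal lies at least 3.5 SD above the mean of all wells on their plate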;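 note: 0% = DMSO-treated cells in low-serum medium and 100% = 10% serum control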
V-ATPase pH – regulators of yeast V-ATPase proton transport; response, % at 10 µM; 350,000 compounds, 0.37% hits; S. cerevisiae, pHLuorin cytosolic pH fluorescence; AID 504577; in the data active = response mostly above about 7.3%, no sharp cut-off; inactive = mostly below about 5.4%; note: actives read high
HTR5A ag ctr – counter-screen for OPRM1-OPRD1 agonists: human HTR5A agonism. HTR5A agonist assay, luminescence, cell-based. P47898. activation, % at 9.3 µM. AID 504692. 340,000 compounds, 0.61% hits; in the data active = activation mostly above about 9.5%, no sharp cut-off; inactive = mostly below about 7.6%;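 note: 0% = cells with vehicle only and 100% = reference agonist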
OPRM1-OPRD1 ag – agonists of human mu-delta opioid receptor heterodimerization | 340,000 compounds, 0.3% hits | activation, % at 9.3 µM | P35372+P41143 | cells, OPRM1-OPRD1 heterodimerization, luminescence | AID 504326;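 note: 0% = vehicle-treated cells and 100% = reference agonist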
OPRM1-D1 ag cf – OPRM1-OPRD1 heterodimer agonism, confirmation; shares compounds with OPRM1-OPRD1 ag; cells, MOR-DOR heterodimerization, luminescence complementation; activation, % at 9.3 µM; 830 compounds, 45% hits; AID 504904;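 note: 0% = vehicle-treated cells and 100% = reference agonist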
HTR5A ag counter – counter-screen for OPRM1-OPRD1 agonists: human HTR5A agonism; shares compounds with OPRM1-OPRD1 ag; HTR5A agonist counterscreen, cell luminescence; activation, % at 9.3 µM; 830 compounds, 8% hits; AID 504905; in the data active = activation above about 17%;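 note: 0% = vehicle-treated cells and 100% = reference agonist response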
Starred values were filed as active, the others as inactive; i = inactive; . = not tested or not shown. Compounds with a hit are over-represented: about 1.7% of the library has one in this group of screens. Cut-off read from the data, not from the text of the source, unless noted: active = activation above about 18%; inactive = the rest.

SMILES	MOR-DOR inv ag	HTR5A inv ctr	MIN6 prolif	V-ATPase pH	HTR5A ag ctr	OPRM1-OPRD1 ag	OPRM1-D1 ag cf	HTR5A ag counter
CN(C)C(CNC(=O)Nc1cccc(Cl)c1)c1cccnc1 (stereo not drawn)	i	-4	0	2	5	202*	4	-4
CCOC(=O)N1CCN(c2c(NCCN(C)Cc3ccccc3)c(=O)c2=O)CC1	-298	-2	0	-3	1	50*	0	0
COc1ccc(C2c3c(-c4ccccc4O)n[nH]c3C(=O)N2Cc2ccco2)cc1OC (stereo not drawn)	7	17	0	1	-5	-1	.	.
Cc1ccc2c(C)c(C(=O)N(Cc3cccs3)C3CCS(=O)(=O)C3)oc2c1 (stereo not drawn)	-282	-18	1	1	1	47*	75*	3
Cc1ccc2oc(C(=O)N(Cc3ccccc3)C3CCS(=O)(=O)C3)c(C)c2c1 (stereo not drawn)	-109	-10	2	0	1	20*	2	5
c1ccc(CCNc2ccnc3cc4ccccc4cc23)cc1	-164	4	.	1	10	32*	24*	12
NC1=C(Cl)C(=O)c2ccc(S(N)(=O)=O)cc2C1=O	-194	-61	.	1	16*	39*	3	2
CC(=O)n1cc([C@H]2C=C(C(=O)N3CCOCC3)O[C@@H](OCCCCO)C2)c2ccccc21	13	-16	-1	2	6	-2	.	.
CCOC(=O)C1(CCOc2ccccc2)CCN(Cc2cnc(C)s2)CC1	-397	7	-1	-2	-2	72*	80*	-1
COc1ccc2[nH]c3c(=O)n(/N=C/[C@H]4C(C)C=C(C)CC4C)c(=O)[nH]c3c2c1 (stereo partly drawn)	-274	-4	-5	1	1	54*	39*	16
CN(C)C(CNC(=O)c1cccc(S(=O)(=O)Nc2ccc(SC(F)F)cc2)c1)c1ccccc1 (stereo not drawn)	-150	1	.	-7	-2	38*	5	1
COc1ccc(C(=O)COC(=O)/C=C/c2ccco2)cc1F	6	12	-3	1	-5	-1	.	.
O=C(Cn1c(-c2ccccc2)c[n+]2ccsc12)c1ccc([N+](=O)[O-])cc1	i	4	-5	-3	-1	81*	1	40*
Cc1ccc(C(=O)C2C(c3ccc(-c4ccccc4[N+](=O)[O-])o3)NC(=O)NC2(O)C(F)(F)F)cc1 (stereo not drawn)	-114	0	-3	4	2	21*	4	5
Cc1cccc(C(=O)C2CCOC(C)(C)C2)c1 (stereo not drawn)	3	7	2	-5	2	-1	.	.
CCCSc1ccc([C@H]2N[C@@](C)(C(=O)OC)[C@H]3C(=O)N(CC)C(=O)[C@@H]23)cc1	-1	-8	-2	-7	9	0	.	.
O=[N+]([O-])c1ccccc1S(=O)(=O)N1CCc2ccccc2C1	17	7	-1	0	-3	-3	.	.
COc1ccc(C2C(C#N)=C(N)N(c3sc4c(c3C#N)CCCC4)C3=C2C(=O)CC(C)(C)C3)cc1 (stereo not drawn)	i	-4	-6	1	1	88*	211*	-5
Cc1ccc(-c2nn(-c3ccccc3)cc2CO)cc1	8	2	2	-1	0	-2	.	.
CCCCn1c(=O)[nH]c(=O)c2c1nc(-c1cc(Br)c(OCC)c(OC)c1)n2C	11	5	0	2	-2	-2	.	.
COc1ccc(-n2c3c(cc(C(=O)NNc4ccccc4)c2=O)C(=O)CC(C)(C)C3)cc1	i	4	0	-3	-2	129*	0	3
CN1CCN(c2ccc(NC(=O)c3ccc(-c4ccccc4F)o3)cc2)CC1	i	-38	-8	-4	4	158*	249*	7
COc1cc(CC(=O)N(c2ccccc2)c2nc(C)cs2)cc(OC)c1OC	-9	4	-1	-3	-1	2	.	.
Cc1ccc(NC(=O)COC(=O)[C@H](C)NC(=O)c2ccccc2)cc1S(=O)(=O)N1CCOCC1	8	4	-2	-2	-1	-2	.	.
CCN1CCN(Cc2ccc(NC(=O)c3ccc(C)c(NC(=O)c4c[nH]c5cc(C(F)(F)F)ccc5c4=O)c3)cc2C(F)(F)F)CC1	-286	-12	-8	1	0	47*	39*	3
SMILES	MOR-DOR inv ag	HTR5A inv ctr	MIN6 prolif	V-ATPase pH	HTR5A ag ctr	OPRM1-OPRD1 ag	OPRM1-D1 ag cf	HTR5A ag counter
N#Cc1ccc(Cl)cc1NC(=O)CN1C(=O)C(=O)N(CCC2=CCCCC2)C1=O	.	.	.	1	.	.	.	.
Cc1ccccc1OCc1nc(-c2ccc(NC(=O)c3ccc4c(c3)OCO4)cc2)no1	-88	-26	-4	1	10	21*	1	2
CCCC#Cc1cnc2c(c1)C(=O)N([C@H](C)CO)C[C@H](C)[C@@H](CN(C)C(=O)CCN1CCCCC1)O2	.	.	.	-2	.	.	.	.
NC1=C(Cl)C(=O)c2ccccc2C1=O	-33	-7	.	-1	2	7	.	.
CCOC(=O)C1(CCOc2ccccc2)CCN(Cc2ccc(NC(C)=O)cc2)CC1	i	10	-3	-3	-4	92*	8	7
N#CCC(=O)N/N=C/c1cn(Cc2ccc(Cl)c(Cl)c2)c2ccccc12	-97	6	-3	-1	6	19*	14	6
CCOc1ccc2c(C)nc(NC3=NC(C)(C)C=C(C)N3)nc2c1	i	-2	-2	3	-3	170*	2	1
CC1=C/C(=N\OS(=O)(=O)c2ccccc2)C(C)=CC1=O	-417	13	-4	15	11*	78*	47*	7
Cn1c(O)c(N=NC(=N)N)c2ccccc21	8	-9	-1	3	3	-2	.	.
Cc1ccc(Cl)cc1-n1c(SCC(=O)NCCC2=CCCCC2)nc2n[nH]c(C)c2c1=N	-10	5	-3	1	3	2	.	.
Nc1nc(SCc2ccccc2)c2ncn(C3CCCO3)c2n1 (stereo not drawn)	7	-1	.	5	0	-1	.	.
CCOc1ccc2nc(NC3=NC(C)(C)C=C(C)N3)nc(C)c2c1	i	0	-2	3	0	158*	1	-1
Cc1c(C(=O)N(Cc2ccccc2Cl)C2CCS(=O)(=O)C2)oc2ccccc12 (stereo not drawn)	-66	5	2	-3	-2	11	.	.
COc1cccc(S(=O)(=O)N(C)C[C@H]2Oc3cc(Br)ccc3S(=O)(=O)N([C@@H](C)CO)C[C@H]2C)c1	.	.	.	-4	.	.	.	.
Cc1noc(C)c1NC(=O)N(C)C[C@@H]1OCc2cnnn2CCCC(=O)N([C@@H](C)CO)C[C@@H]1C	.	.	.	0	.	.	.	.
O=C(Cn1ncc2c1-c1ccccc1OC2)Nc1cccc(Cl)c1	-22	-27	-1	1	9	4	.	.
